The values below come from the OligoGym collection.
Also: reference of the scale not given here.

For one assay, the target named is FPGT-TNNI3K. The assay is described as follows: pooled miR-30 sensor sort-seq; sequence = guide strand. As to conditions: shRNA.
TTACATTTACATCAGCACCAAA had a sensor-assay potency score (higher = more potent) of -1.01. Still for that read-out and setting: for TTGACTAGGTCAATGCTCTTGC the value was 0.745; for TTTTATTTCTGCATCGTCCTTT, 0.923.

Consider TTAATTTAGACTGCAAATCAAG, for which the sensor-assay potency score (higher = more potent) was -1.11. The same measure, in the same setting: for TTGAGCATTCACATCTGCTTTG the value was -0.576. Consider TATCTTGAGCATTCACATCTGC, for which the sensor-assay potency score (higher = more potent) is 0.666. TAACATATGATTCACTGACTTT registered a sensor-assay potency score (higher = more potent) of -0.697.

Consider TTCTTTTTCCTTGATCTGCAGG, for which the sensor-assay potency score (higher = more potent) is -0.729. The same measure, in the same setting: to TTTGACTAGGTCAATGCTCTTG belongs -0.0852; to TTTATTTCTGCATCGTCCTTTA, -0.351.

The next assay addresses FRMD4B. The assay is described as above. The settings on record: shRNA.
With TTTCTTTGCAGCTTCCACCAGC, the sensor-assay potency score (higher = more potent) was -0.481. The same measure, in the same setting: to TTACTTGCCATGATGAACTGAC belongs 0.412; to TAGACATTGCCATAGCAGCTGG, -0.855; to TTGTCATCTAATTTGAACGCAG, -0.725. With TAAACTGCCATTACTTGCCATG, the sensor-assay potency score (higher = more potent) is -1.04.

Turning to TTCCATTGGAATAACTTCCGAG, the sensor-assay potency score (higher = more potent) is 0.389. In the case of TTGCTCTTCACTAACTTCTGAG, the sensor-assay potency score (higher = more potent) was -0.0574.
